Bioassay records: PubChem BioAssay, National Center for Advancing Translational Sciences (NCATS)
Luciferase inh – Photinus pyralis luciferase inhibition; purified P. pyralis luciferase, luminescence, biochemical; 76,000 tested, 2.5% active; Potency, µM (highest dose often 115 µM), usual class: inhibitors; note: nearly all actives have a fitted effect of over 65% in size
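FLuc 10nM, D-luciferin 10uM, ATP 10uM, Mg acetate 10mM, Tris acetate pH 7.5, Tween/BSA; cpd qHTS; enzyme added last; CCD luminescence.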
HEK cytotox – HEK 293 cell cytotoxicity; HEK 293 viability, ATP luminescence (CellTiter-Glo), 48-72 h; Potency, µM (doses to about 115 µM), without a hit: top-dose activity change, negative = cytotoxicity, actives largely listed as inhibitors; 94,000 tested, 6.6% active; AID 1345083; note: nearly all actives have a fitted effect of over 60% in size
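HEK 293 seeded at 250 cells/well receive compound via pintool. After 48 or 72 hr at 37 degree Celsius, 5% CO2 and 95% humidity, CellTiter-Glo is dispensed and luminescence read following 10 min at room temperature.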
3T3 cytotox – NIH 3T3 cell cytotoxicity | 94,000 tested, 4.3% active | Potency, µM (highest dose often 96.7 µM), for inactives: at the highest dose activity change, negative = cytotoxicity, hits mostly inhibitors | NIH 3T3 viability, CellTiter-Glo ATP luminescence, 48-72 h; note: nearly all actives have a fitted effect of over 55% in size
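Cytotoxicity was measured by CellTiter-Glo ATP luminescence after 48 or 72 h compound exposure at 37 °C. Mouse NIH 3T3 fibroblasts were seeded at 400 cells/well and dosed by 23 nL pin transfer.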
NPR1 antag – human Npr1 receptor antagonism. P16066. HEK293 hNpr1 GloSensor cGMP, ANP-stimulated luminescence. Potency, µM (highest dose often 46.3 µM), for the others: top-dose activity change, negative = inhibition, hits mostly inhibitors. 76,000 tested, 1.6% active. AID 1347048; calls by dose curve; note: nearly all actives have a fitted effect of over 60% in size
Target sequence (P16066 whole entry, looked up): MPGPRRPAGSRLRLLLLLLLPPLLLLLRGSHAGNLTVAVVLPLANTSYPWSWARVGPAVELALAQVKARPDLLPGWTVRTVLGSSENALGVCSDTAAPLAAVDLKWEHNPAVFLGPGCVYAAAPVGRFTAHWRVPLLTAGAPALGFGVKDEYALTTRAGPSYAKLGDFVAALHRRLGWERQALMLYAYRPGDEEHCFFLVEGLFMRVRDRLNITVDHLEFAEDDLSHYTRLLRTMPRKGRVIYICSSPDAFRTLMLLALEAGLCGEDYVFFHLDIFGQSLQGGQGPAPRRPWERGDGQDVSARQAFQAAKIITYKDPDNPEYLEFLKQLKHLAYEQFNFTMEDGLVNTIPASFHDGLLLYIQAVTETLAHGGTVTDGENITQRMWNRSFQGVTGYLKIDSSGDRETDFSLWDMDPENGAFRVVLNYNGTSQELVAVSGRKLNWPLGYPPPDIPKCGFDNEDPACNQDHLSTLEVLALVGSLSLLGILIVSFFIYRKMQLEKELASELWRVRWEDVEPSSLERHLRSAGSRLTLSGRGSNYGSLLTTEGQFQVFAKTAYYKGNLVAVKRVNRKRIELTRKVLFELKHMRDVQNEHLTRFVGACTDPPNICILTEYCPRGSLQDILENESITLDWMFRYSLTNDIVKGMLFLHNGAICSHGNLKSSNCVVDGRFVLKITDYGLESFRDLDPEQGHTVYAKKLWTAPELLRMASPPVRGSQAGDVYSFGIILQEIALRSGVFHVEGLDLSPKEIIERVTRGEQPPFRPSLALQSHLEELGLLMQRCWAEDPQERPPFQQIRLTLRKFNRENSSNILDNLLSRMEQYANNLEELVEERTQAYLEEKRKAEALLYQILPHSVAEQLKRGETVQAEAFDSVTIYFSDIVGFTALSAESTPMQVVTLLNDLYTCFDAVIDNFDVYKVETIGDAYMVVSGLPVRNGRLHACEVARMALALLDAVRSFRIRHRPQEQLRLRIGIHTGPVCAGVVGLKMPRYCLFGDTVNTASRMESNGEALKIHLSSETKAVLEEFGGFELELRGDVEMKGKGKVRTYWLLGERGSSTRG
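HEK293 cells stably expressing human Npr1 and cGMP GloSensor pGS-40F, loaded 2 h with 2% GloSensor reagent, given compound 30 min at room temperature. Luminescence read before and 20 min after 0.1 nM hNppA.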
Starred values were filed as active, the others as inactive; i = inactive; ? = inconclusive; / = not tested or not shown; [ ] = dose if it differs, or a comment. In the library only some 11% were active in any assay of this set; here they are far more common. Unless noted, calls come from the whole dose curve; as a rule, active = well fitted curve in the direction sought with a large enough effect; inconclusive = small, poorly fitted or top-dose-only effect, or another doubt; inactive = no such curve, though single readings can be large; an effect the other way counts as inactive or inconclusive. % is set by controls: 0 for no effect and ±100 for the full control effect; potency is the fitted concentration of half-maximal effect.

SMILES	Luciferase inh	HEK cytotox	3T3 cytotox	NPR1 antag
Cc1ccc(-c2cn3c(n2)CO[C@@H](CNCc2ccc(Cl)cc2)C3)cc1	?	56µM*	45µM*	?
CNC(=O)[C@H]1C[C@H](Oc2ccccc2)CN1Cc1cn(C)c2ccc(OC)cc12	i	28µM*	32µM*	-3%
F[C@@H]1CN(Cc2ccc(C(F)(F)F)cc2)C[C@@H]1OCc1nc2ccncc2[nH]1	i	?	?	?
CNC(=O)[C@H]1C[C@H](Oc2ccccc2)CN1Cc1cccn1C	i	?	4%	-16%
CC(=O)N1CCN(C(=O)c2cc(C(C)(C)C)nc3c2cnn3C)CC1	/	i	-16%	/
CNC(=O)c1cc(-c2cccnc2)cc2c1OCCN2Cc1cccnc1	i	5%[172 µM]	?	8%[70.6 µM]
CCOc1cc(=O)n2c(c1C(=O)Nc1ccc(C)cc1F)CCCC2	i	11%	-6%	4%
Cc1ccc(-c2cc(N3CCC(CNC(=O)c4ccc[nH]4)CC3)n[nH]2)cc1	?	?	?	-1%
CN(Cc1cc(C[C@H]2CNCC[C@H]2CC(=O)N2CCN(c3ccccc3)CC2)no1)c1ccccc1	i	?	20µM*	-17%
Cc1ccc(-n2nc3n(c2=O)CCN(C(=O)C2CCCC2)C3)cc1	i	?	?	-14%[70.6 µM]
Cc1ccc(CC(=O)N2CCc3[nH]nc(C(=O)NCCCc4ccccc4)c3C2)cc1	i	?	?	-2%
COc1cccc(CN2Cc3cc(NC(=O)c4ccc(F)cc4F)ccc3OC(C)C2=O)c1OC (stereo not drawn)	i	?	?	-14%
COc1cccc(CN2Cc3nc(-c4cnn(C)c4)ccc3OCC2=O)c1	i	-16%[172 µM]	?	1%[70.6 µM]
CNC(=O)[C@H]1C[C@]2(CCCCN(C)C2=O)N(C(=O)c2ccc(NC(C)=O)cc2)[C@H]1c1ccco1	/	-16%	?	/
COc1ccc(NC(=O)N2C[C@@H]3C[C@H](C2)c2ccc(NC(=O)Nc4ccccc4OC)c(=O)n2C3)cc1	i	i	-3%	6%
CCOC(=O)C1=CN(CC(=O)Nc2ccc(Br)cc2F)S(=O)(=O)N=C1C	i	?	-25%	3%
O=C(NC1CCCc2c1[nH]c1c(Cl)cccc21)C1(c2ccccc2)CCOCC1 (stereo not drawn)	i	-5%	-23%	1%
CN1CCN(c2ccc3ncc(Nc4ccccc4-c4ccccc4)n3n2)CC1	i	40µM*	25µM*	?
CC(=O)NC[C@@H]1C=C(C)[C@H](Cc2nc3ccc(F)cc3[nH]2)C[C@H]1C(C)C	i	45µM*	79µM*	-15%[70.6 µM]
Cn1c2c(c3ccccc31)CN(C(=O)NC1CCCCC1)CC2	i	45µM*	32µM*	-7%
O=C(O)Cn1ccc2cc(OCC3CCN(C(=O)C4CCCC4)CC3)cnc21	i	3%[172 µM]	100µM*	0%[70.6 µM]
Cc1ccc(CN2CCc3nc(C(=O)Nc4cccnc4)oc3CC2)o1	?	?	-21%[138 µM]	-10%[70.6 µM]
Cc1ccc(CN2CC[C@H](c3nc4ccc(C(F)(F)F)cc4[nH]3)C2)cc1	i	40µM*	28µM*	?
COCCN1Cc2ccc(Nc3cccnc3)nc2C(C)(C(=O)NCc2ccncc2)C1 (stereo not drawn)	i	i	?	2%[70.6 µM]
O=C(NC1CCCN(c2cc(-c3ccc(F)cc3)[nH]n2)C1)c1cccc(Br)c1 (stereo not drawn)	i	32µM*	?	-26%
SMILES	Luciferase inh	HEK cytotox	3T3 cytotox	NPR1 antag
COc1ccccc1-c1cc(C(=O)NCC2CCCCC2)c2cnn(C)c2n1	/	-2%	-17%	/
CC(C)Cc1ccc(S(=O)(=O)N2CCCC(Cn3cnc4cccnc43)C2)cc1 (stereo not drawn)	i	45µM*	?	-22%
CS(=O)(=O)N1Cc2ccccc2CC2(CCCN(CC3CCNC3)C2)C1 (stereo not drawn)	/	-24%	-17%	/
Cc1ccccc1CN1Cc2nc(-c3cnn(Cc4ccccc4)c3)ccc2OCC1=O	i	35µM*	22µM*	?
COc1cccc(NC(=O)c2cc(-c3ccc(C(F)(F)F)cc3)nc3c2cnn3C)c1	/	40µM*	?	/
O=C(O)c1ccc(CN2C[C@H](O)C[C@H]2c2nc(-c3ccc4c(c3)OCO4)no2)cc1	?	-1%[172 µM]	-14%[174 µM]	-2%[70.6 µM]
CCN(CC)C(=O)c1cccc(-c2ccc(OCCn3ccnc3)cc2)c1	i	45µM*	?	-25%
CCOc1cc(=O)n2c(c1C(=O)Nc1cccc(Br)c1)CCCC2	i	?	-6%	2%
CC(C)C1=NOC2(CCN(CC3CC3)CC2)C1	/	i	i	/
COc1ccc(-c2cc3c(=O)n(CCNC(=O)c4cc(OC)cc(OC)c4)ccn3n2)cc1	i	-5%	-23%	-17%
Cc1ccc(Nc2ccnc(N3CCCC3C(=O)NCCCc3ccccc3)n2)cc1 (stereo not drawn)	/	40µM*	?	/
O=C(Nc1ccc2ncnc(N3CCCCC3)c2c1)c1c(F)cccc1Cl	i	50µM*	?	-7%
